Shown are actives, neighbours in structure and some others; about 3.8% of the full set was active somewhere.
S2 tox = Viability Counterscreen for Primary qHTS for Inhibitors of ATXN expression; S2 cells (HEK-293 line with an ATXN2-luciferase reporter) viability, CellTiter-Fluor protease fluorescence, 24 h; Potency, µM (top dose mostly 56.7 µM), actives largely listed as cytotoxic; hit rate 0.49% among 400,000; also: nearly all actives have a fitted effect of over 40% in size
A549 tox = Nrf2 qHTS screen for inhibitors: counterscreen for cytotoxicity; A549 ARE-Fluc cells, CellTiter-Fluor viability, 18-24 h; Potency, µM (doses to about 46 µM), without a hit: top-dose activity change, negative = cytotoxicity, usual class: inhibitors; hit rate 0.16% among 390,000; AID 504648, 2011; also: % is scaled to controls: 0 for no effect and ±100 for the full control effect
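A549 ARE-Fluc cells in 5% FBS OPTI-MEM, 5000 cells/well, rested 2 h then exposed to compounds in concentration-response for 18-24 h at 37 °C. Viability by CellTiter-Fluor fluorescence (Ex 405/Em 525) after 30 min; luciferase luminescence (BugLite, 15 min, RT) read afterwards.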
Nrf2 inh = Nrf2 qHTS screen for inhibitors | A549 ARE-Fluc reporter, luciferase luminescence, 18-24 h | Potency, µM (titrated, usually from 46 µM), for inactives: at the top dose activity change, negative = inhibition, hits mostly inhibitors | hit rate 2.1% among 360,000; also: % is scaled to controls: 0 for no effect and ±100 for the full control effect; nearly all actives have a fitted effect of over 60% in size
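A549 ARE_Fluc cells (5000/well, 5% FBS OPTI-MEM) pre-incubated 2 h, then treated with compounds 18-24 h at 37C/5% CO2 in concentration-response. CellTiter-Fluor viability read first; BugLite luciferase luminescence after 15 min at room temperature gives Nrf2 activity.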
ATXN2 expr inh = Primary qHTS for Inhibitors of ATXN expression. hit rate 0.72% among 360,000. HEK-293 ATXN2-luciferase reporter, luminescence, 24 h. Potency, µM (titrated, usually from 57 µM), inactives show at the top dose activity change, negative = inhibition, hits mostly inhibitors. AID 1745845, 2022; also: % is scaled to controls: 0 for no effect and ±100 for the full control effect; nearly all actives have a fitted effect of over 55% in size
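qHTS (up to 57 uM final) was run with 24 h compound exposure of reporter cells at 37 °C. Each well was multiplexed: SteadyGlo luminescence measured ATXN2-luciferase expression after a fluorogenic Gly-Phe-AFC viability readout (25 uM final).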
TGFb inhibitor = qHTS for Inhibitors of TGF-b; HepG2 CAGA-GFP TGF-b/SMAD3 reporter, GFP fluorescence, 18 h; TGF-beta stimulated, 500 pg/mL final; Potency, µM (top dose mostly 46.1 µM), for the others: top-dose activity, negative = inhibition, most hits filed as inhibitors; hit rate 1.2% among 410,000; AID 588855, 2011; also: % is scaled to controls: 0 for no effect and ±100 for the full control effect; nearly all actives have a fitted effect of over 65% in size
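GFP signal (ex488/em500-530) from TGF-beta-stimulated HEPG2 CAGA-GFP cells, 500 pg/mL final, 18 h at 37 degrees C in DMEM plus 1% FBS, normalized to unstimulated and DMSO-stimulated controls.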
HepG2 tox-1 = qHTS for Inhibitors of TGF-b: Cytotox Counterscreen | HepG2 CAGA-GFP viability, ATP luminescence, 18 h | Potency, µM (top dose mostly 46.1 µM), for inactives: at the top dose activity change, negative = cytotoxicity, usual class: cytotoxic | hit rate 0.76% among 410,000
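HepG2 CAGA-GFP cells (1000/well, DMEM with 1% FBS) received compound, then TGF-beta at 500 pg/mL final, and were incubated 18 hours at 37 degrees C. Viability was read by CellTiter-Glo luminescence. Media-only wells were set as complete cell-killing and DMSO as no toxicity.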
TGFb confirm = qHTS for Inhibitors of TGF-b: Confirmation of Cherry Picks | shares compounds with TGFb inhibitor | HepG2 CAGA-GFP TGF-b reporter, GFP fluorescence, 18 h; cells stimulated with TGF-beta, 500 pg/mL | Potency, µM (doses to about 46.1 µM), for the others: at the top dose activity, negative = inhibition, usual class: inhibitors | hit rate 63% among 1,600 | AID 720534, 2013; also: % is scaled to controls: 0 for no effect and ±100 for the full control effect; nearly all actives have a fitted effect of over 65% in size
HepG2 tox-2 = qHTS for Inhibitors of TGF-b: Cytotox Counterscreen for Cherry Picks; HepG2 CAGA-GFP viability, ATP luminescence, 18 h; cells stimulated with TGF-beta, 500 pg/mL; AID 720535, 2013; Potency, µM (top dose mostly 46.1 µM), without a hit: at the top dose activity, negative = cytotoxicity, actives largely listed as inhibitors; hit rate 27% among 1,600; shares compounds with TGFb inhibitor; also: % is scaled to controls: 0 for no effect and ±100 for the full control effect; nearly all actives have a fitted effect of over 70% in size
CCL64 TGFb inh = qHTS for Inhibitors of TGF-b: CCL64 Cells Orthogonal Assay for Cherry Picks. AID 720536, 2013. CCL64 CAGA-GFP reporter, TGF-b stimulated, GFP fluorescence, 18 h. Potency, µM (titrated, usually from 46.1 µM), inactives show at the top dose activity, negative = inhibition, most hits filed as inhibitors. shares compounds with TGFb inhibitor. hit rate 41% among 1,600; also: nearly all actives have a fitted effect of over 65% in size
COP TGFb inh = qHTS for Inhibitors of TGF-b: Hit Validation in HepG2 Cells using COP promoter | shares compounds with TGFb inhibitor | HepG2 COP-GFP TGF-b reporter, GFP fluorescence, 18 h; cells stimulated by added recombinant TGF-beta | Potency, µM (series often up to 46.1 µM), for inactives: at the highest dose activity, negative = inhibition, usual class: inhibitors | hit rate 3% among 1,600 | AID 720537, 2013; also: nearly all actives have a fitted effect of over 70% in size
The depositor's hits bear a star; i = inactive; ? = inconclusive; . = no result shown; [ ] = another dose, or the depositor's remark. Calls follow the shape of the dose curve; as a rule, active = well fitted curve in the direction sought with a large enough effect; inconclusive = small, poorly fitted or top-dose-only effect, or another doubt; inactive = no such curve, though single readings can be large; an effect the other way counts as inactive or inconclusive. Potency is read from the fitted curve at half-maximal effect.

SMILES	S2 tox	A549 tox	Nrf2 inh	ATXN2 expr inh	TGFb inhibitor	HepG2 tox-1	TGFb confirm	HepG2 tox-2	CCL64 TGFb inh	COP TGFb inh
CCO[C@@H]1OC(C(=O)NCc2nc3ccccc3[nH]2)=C[C@H](C(C)(C)C)[C@H]1CCCO	?	0.1%	25.8%	3.8%	1.58µM*	-5.0%	?	6.1%	?	-25.2%
COc1ccc(C(=O)Nc2ccc(C)c(S(=O)(=O)N3CCOCC3)c2)cc1S(=O)(=O)N1CCCC1	i	1.2%	-20.9%	-19.5%	11.2µM*	-6.7%	?	2.1%	?	1.9%
Cc1cc(C(=O)N2CCN(C/C=C/c3ccccc3)CC2)cs1	i	-0.4%	0.6%	5.1%	15.8µM*	-7.7%	?	-17.5%	9.1%	-22.3%
CN(CC(=O)NC1(C)CCS(=O)(=O)C1)S(=O)(=O)c1ccc(Cl)cc1 (stereo not given)	i	-3.4%	5.9%	8.5%	5.0%	4.3%	.	.	.	.
Cc1ccc(C2=CC(C)(c3ccc(C)cc3)Nc3nc(C(F)(F)F)nn32)cc1 (stereo not given)	i	-5.6%	?	6.0%[11.3 µM]	?	5.0%	.	.	.	.
C=CCc1cccc(/C=N/NC(=O)CCCNc2ccc(C)cc2)c1O	i	10.3%	-14.1%	?	?	-90.6%	.	.	.	.
COc1ccc(C2C(C(=O)Nc3ccccc3)=C(C)Nc3nc(-c4ccccc4)nn32)c(OC)c1 (stereo not given)	i	-6.9%	?	-15.5%	?	-11.6%	.	.	.	.
Cc1ccccc1C(=O)N1CCN(c2ccc(NC(=O)c3ccc([N+](=O)[O-])o3)cc2)CC1	?	1.3%	?	-27.8%	3.16µM*	1.12µM*	6.51µM*	16.4µM*	-6.8%	?
NC(=O)[C@H]1CC2(CC(c3cccc(NC(=O)COc4ccc(Cl)cc4)c3)=NO2)CN1C(=O)c1ccc(Cl)cc1 (stereo not given in full)	?	?	25.9µM*	?	17.8µM*	-3.6%	18.4µM*	-29.4%	18.4µM*	22.2%
CCOC(=O)c1[nH]c2c(c1C)C(=O)CC(c1ccco1)C2 (stereo not given)	?	-2.9%	?	-16.9%	?	4.5%	7.31µM*	9.5%	2.06µM*	?
Cc1[nH]c2c(ccc3cccnc32)c1C	i	-4.9%	-7.6%	4.3%	4.6%	-14.2%	.	.	.	.
Cc1ccc(S(=O)(=O)c2ccc([N+](=O)[O-])cn2)cc1	.	-6.3%	?	?	2.82µM*	7.08µM*	3.26µM*	2.91µM*	3.26µM*	5.17µM*
CC(C)(C)OC(=O)NCCCC[C@H](NC(=O)c1[nH]cnc1C(=O)Nc1ccc(CNC(=O)OC(C)(C)C)cc1)C(=O)OC(C)(C)C	?	0.0%	?	0.0%	-25.4%	-4.2%	.	.	.	.
CCOC(=O)c1ccc(NC(=O)C(CC)Sc2nc3ncccc3o2)cc1 (stereo not given)	.	1.4%	?	.	.	-18.8%	.	.	.	.
C=C(C)COc1ccc(-c2[nH]ncc2-c2ccc(OC)c(OC)c2)c(O)c1	.	-5.4%	-8.1%	?	?	-43.5%	.	.	.	.
COc1ccc(Cc2c(-c3ccccc3)nc3ccc(Br)cn23)c(C)c1	?	.	.	-35.5%	10µM*	-19.4%	?	?	?	51.1%
COc1ccc(-n2c3c(c(=O)[nH]c2=O)C(C(F)(F)F)(C(F)(F)F)N=C(CC(C)C)N3)cc1	i	1.2%	?	9.4%	-0.6%	3.1%	.	.	.	.
CCOCC(=O)Nc1c(C(=O)N2CCN(c3ncccn3)CC2)oc2ccccc12	i	2.9%	12.1%	-5.0%	-5.5%	-28.2%	.	.	.	.
Cc1ccc(Cc2c(-c3cccc(Cl)c3)nc3ccc(C)cn23)cc1	?	.	.	-36.3%	10µM*	-10.3%	18.4µM*	?	?	54.8%
CC(C)c1ccc(S(=O)(=O)NCc2nc3cccnc3n2Cc2ccc(F)cc2)cc1	.	-3.1%	.	.	?	-22.1%	.	.	.	.
CCOC(=O)N1CCN(C(=O)CCNS(=O)(=O)c2cc(Br)cnc2N)CC1	i	1.6%	-17.3%	-22.6%	2.7%	1.0%	.	.	.	.
COCc1c(C(=O)NC2CCCCCC2)cnn1-c1nccc(-c2cc(C)sc2C)n1	i	.	.	.	.	.	.	.	.	.
Nc1nc(N)nc(-c2ccc(Cl)c(Cl)c2)n1	i	-4.2%	?	29.3%	?	-24.7%	.	.	.	.
CCOc1ccc(CCN2C(=S)N([C@@H](CC(C)C)CN3CCCC3CN3C(=S)NC[C@@H]3Cc3ccc(O)cc3)C[C@@H]2Cc2ccccc2)cc1 (stereo not given in full)	i	4.2%	-16.4%	-19.8%	?	-7.8%	?	-16.3%	?	-2.9%
CC(C)C[C@H](NC(=O)c1nc[nH]c1C(=O)N1CCN(c2ccccc2)CC1)C(=O)OC(C)(C)C	i	-9.9%	4.4%	57.7%	?	-32.3%	-8.5%	-3.2%	-24.0%	5.2%
CC1=NN(C(=O)c2csc(C)c2)C(O)(C(F)(F)F)C1 (stereo not given)	i	-7.1%	1.3%	4.6%	-5.6%	-71.2%	.	.	.	.
CC[C@]12c3[nH]c4ccc(Cl)cc4c3CCN1C(=O)[C@@H](CC(=O)NC/C=C(\C)CCC=C(C)C)C[C@@H]2C(=O)N1CCN(C(=O)C2CC2)CC1	.	?	?	?	10µM*	-67.8%	?	?	20.6µM*	65.7%
COCCOC(=O)c1[nH]c2c(c1C)C(=O)CC(c1ccccc1)C2 (stereo not given)	?	?	.	7.6%	10µM*	5.0%	7.31µM*	-6.9%	6.51µM*	-18.7%
CCOc1ccc(C(=O)N[C@H](C(=O)Nc2ccc(S(=O)(=O)Nc3nccs3)cc2)C(C)C)cc1	?	-10.7%	1.1%	2.2%	-9.2%	6.6%	.	.	.	.
